PubChem BioAssay (NCATS)
Records with an inconclusive call do not appear. Unmarked numbers belong to inactive results. Activity calls are given as the source filed them. Calls come from the whole dose curve; as a rule, active = well fitted inhibition curve with a large enough effect; inconclusive = small, poorly fitted or top-dose-only effect; inactive = no such curve, though single readings can be large or run the other way.
Potency is the fitted concentration of half-maximal effect.

Assay: qHTS to identify inhibitors of the type 1 interferon - major histocompatibility complex class I in skeletal muscle: primary screen against the NCATS Mechanism Interrogation Plate v5.0 (MIPE) Libary (AID 1347411); note: nearly all actives have a fitted effect of over 65% in size;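 for activity change, negative = inhibition: plate controls were vehicle for no effect and reference inhibitor for full effect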
Conditions: iHSKM cells + IFN-b, HiBiT-tagged MHC-I luminescence, 24 h; series mostly up to 45.8 µM; activity change, negative = inhibition: at the top concentration
Outline: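 Seed engineered human myoblasts (HLA-B HiBit) in medium without dexamethasone containing 4 ng/ml IFN-beta; after 1 hr add compound titrations (top 46 uM final). Incubate 24 hrs at 37 C, lyse 10 min with HiBiT reagent, read luminescence.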
For `CCOc1ccc(Cc2cc([C@@H]3O[C@H](CO)[C@@H](O)[C@H](O)[C@H]3O)ccc2Cl)cc1`, the “activity change, negative = inhibition” value was -11.8%.
For `COC(=O)[C@H]1[C@@H](O)[C@@]2(O)c3c(OC)cc(O[C@@H]4O[C@@H]([C@@H](O)CO)CO[C@H]4OC)cc3O[C@@]2(c2ccc(OC)cc2)[C@@H]1c1ccccc1`, the “activity change, negative = inhibition” value was 2.34%.
In the case of `O=C(NCc1ccc(S(=O)(=O)c2cccc(C(F)(F)F)c2)cc1)c1cnc2[nH]ncc2c1`, the “activity change, negative = inhibition” value is reported as -15.7%.
For `COC[C@@H](c1ccc(C(F)(F)F)cc1)N1CCN(C2(C)CCN(C(=O)c3c(C)ncnc3C)CC2)C[C@@H]1C`, the “activity change, negative = inhibition” value was 36%.
For `Cc1c(F)cccc1NC(=O)Nc1ccc(Cl)c(S(=O)(=O)[C@H]2CCCNC2)c1O`, the “activity change, negative = inhibition” value was -5.28%.
In the case of `Cc1ccc(-c2nc(N)nc3c2nnn3Cc2cccc(CO[C@H]3CCOC3)n2)o1`, the “activity change, negative = inhibition” value is reported as -22.7%.
With `CCNC(=O)Nc1ccc(Oc2ncnc(N)c2/C=N/OC)cc1Cl` the “activity change, negative = inhibition” value was -6.93%.
For `COc1cccc(-c2c(C)n(Cc3c(F)cccc3C(F)(F)F)c(=O)n(C[C@H](NCCCC(=O)O)c3ccccc3)c2=O)c1F`, the Potency was “inactive”.
In the case of `C=CC(=O)N1CCC(CNc2ncnc(N)c2-c2ccc(Oc3ccccc3)cc2)CC1`, the “activity change, negative = inhibition” value is reported as -8.6%.
With `O=C1CC[C@H](N2Cc3c(OCc4ccc(CN5CCOCC5)cc4)cccc3C2=O)C(=O)N1` the “activity change, negative = inhibition” value was -2.36%.
For `C[C@@H]1C(=O)OC2[C@H](O)[C@]34[C@H]5C[C@@H](C(C)(C)C)[C@]36[C@@H](OC(=O)[C@@H]6O)O[C@@]4(C(=O)O5)[C@]21O` (stereo not given in full), the “activity change, negative = inhibition” value was 11.5%.
For `O=C(Nc1nccs1)C(c1cc(F)ccc1O)N1Cc2ccccc2C1=O` (stereo not given), the “activity change, negative = inhibition” value was -24.1%.
For `C=CC(=O)N1CCC[C@H](n2c(=O)n(-c3ccc(Oc4ccccc4)cc3)c3c(N)ncnc32)C1`, the “activity change, negative = inhibition” value was -27.8%.
In the case of `COc1cc(C(=O)NC(N)=Nc2ccc(C)c(NC(=O)c3ccc(-c4ccccc4)cc3)c2)cc(OC)c1OC`, the “activity change, negative = inhibition” value is reported as -23.1%.
For `COC(=O)C1=C(C)NC(c2ncc(F)cc2F)=N[C@H]1c1ccc(F)cc1Cl`, the Potency was 20.8 µM (active).
With `COc1ccc(COc2ccc(Cc3cnc(N)nc3N)cc2OC)cc1` the “activity change, negative = inhibition” value was -59.7%.
With `CC1(C)C(N(O)C(=O)Nc2ccc(Cl)cc2)N(c2ccc(Cl)cc2)C(=O)N1CC(=O)N/N=C/C=C/c1ccc([N+](=O)[O-])o1` (stereo not given) the Potency was 14.7 µM (active).
With `Cc1cc(-c2cnn3c(NCC4CC(C)(O)C4)cc(Oc4cccnc4)nc23)ccc1C(=O)NC1CC1` (stereo not given) the activity change, negative = inhibition was -24.9% [at 5.1 µM].
With `Cn1c(-c2ccccc2C(F)(F)F)nnc1C12CCC(c3noc(C4CC(F)(F)C4)n3)(CC1)CC2` the “activity change, negative = inhibition” value was 3.81%.
In the case of `C[C@]12CC[C@H](O)CC1=CC[C@@H]1[C@@H]2CC[C@]2(C)C(c3cccnc3)=CC[C@@H]12`, the “activity change, negative = inhibition” value is reported as 6.12% [at 15.5 µM].
For `Cc1cc(C)cc(Oc2ccc(CNC(=O)[C@H](C)N)cc2C)c1`, the “activity change, negative = inhibition” value was -8.28%.
With `Cn1cc(-c2nc(N[C@@H]3CCCC[C@@H]3N)c(F)c3c2C(=O)NC3)cn1` the activity change, negative = inhibition was -16.3% [at 5.1 µM].
For `CC[C@@]1(O)C(=O)OCc2c1cc1n(c2=O)Cc2c-1nc1ccccc1c2CCNC(C)C`, the Potency was 0.739 µM (active).
For `c1ccc(CNCc2ccc(CN3CCCNCCNCCCNCC3)cc2)nc1`, the “activity change, negative = inhibition” value was 18%.
For `CN1C(=O)N[C@H](Cc2c[nH]c3c(Cl)cccc23)C1=O`, the “activity change, negative = inhibition” value was -12.7%.
In the case of `Cc1ccc(NS(=O)(=O)c2ccc3c(c2)C2C=CCC2C(c2ccc(C(=O)O)cc2)N3)cc1C` (stereo not given), the “activity change, negative = inhibition” value is reported as -4.58%.
In the case of `O=C(Nc1ccccc1)Nc1ccc(-c2ccc(C(=O)[C@@H]3CCC[C@H]3C(=O)O)cc2)cc1`, the “activity change, negative = inhibition” value is reported as -12.4%.
In the case of `CCS(=O)(=O)c1ccc2oc(-c3ccc4ccccc4c3)nc2c1`, the “activity change, negative = inhibition” value is reported as -3.25%.
For `C[C@]12CCC3=C4CCC(=O)C=C4CC[C@H]3[C@@H]1CC[C@@]2(O)CC#N`, the “activity change, negative = inhibition” value was 6.07%.
For `CC(C)=CCC[C@](C)(O[C@@H]1O[C@H](CO[C@@H]2O[C@H](CO)[C@@H](O)[C@H](O)[C@H]2O)[C@@H](O)[C@H](O)[C@H]1O)[C@H]1CC[C@]2(C)[C@@H]1[C@H](O)C[C@@H]1[C@@]3(C)CC[C@H](O[C@@H]4O[C@H](CO)[C@@H](O)[C@H](O)[C@H]4O[C@@H]4O[C@H](CO)[C@@H](O)[C@H](O)[C@H]4O)C(C)(C)[C@@H]3CC[C@]12C`, the “activity change, negative = inhibition” value was 9.71% [at 15.5 µM].
In the case of `N=C1S/C(=C\c2ccc(-c3ccc4c(c3)C(=O)NC4=O)o2)C(=O)N1c1ccc(Br)cc1`, the “activity change, negative = inhibition” value is reported as 6.58% [at 15.5 µM].
For `O=C(/C=C\n1cnc(-c2cc(C(F)(F)F)cc(C(F)(F)F)c2)n1)NNc1ccccn1`, the Potency was 2.34 µM (active).
For `C=CC(=O)Nc1cccc(Oc2nc(Nc3ccc(N4CCN(C)CC4)c(F)c3)nc3[nH]ccc23)c1`, the Potency was 20.8 µM (active).
For `O=S(=O)(Nc1ccc(-c2cccnc2)c2cccnc12)c1cccc(C(F)(F)F)c1`, the Potency was 8.29 µM (active).
With `CC(C)n1ncnc1-c1cn2c(n1)-c1ccc(O[C@@H](C)C(N)=O)cc1OCC2` the “activity change, negative = inhibition” value was -21.1%.
For `COc1ccc2[nH]c3c(c2c1)CCN[C@]31CS[C@@H]2c3c(OC(C)=O)c(C)c4c(c3[C@H](COC1=O)N1[C@@H]2[C@H]2c3c(cc(C)c(OC)c3O)C[C@@H]([C@@H]1O)N2C)OCO4`, the Potency was 0.0535 µM (active).
With `COc1cc([C@@H]2c3cc4c(cc3[C@@H](O[C@@H]3O[C@@H]5CO[C@@H](c6cccs6)O[C@H]5[C@H](O)[C@H]3O)[C@H]3COC(=O)[C@H]23)OCO4)cc(OC)c1O` the “activity change, negative = inhibition” value was -28.7%.
With `C=C1CCC[C@]2(C)C=C3OC(=O)C(C)=C3C[C@@H]12` the “activity change, negative = inhibition” value was -2.2%.
For `COc1cc(C)[nH]c(=O)c1CN1CCc2c(Cl)cc([C@H](OC)C3COC3)c(Cl)c2C1=O`, the “activity change, negative = inhibition” value was -0.684%.
In the case of `CC1=NN(c2ccc(C(=O)O)cc2)C(=O)/C1=C/c1ccc(-c2cc(C)c(C)cc2[N+](=O)[O-])o1`, the “activity change, negative = inhibition” value is reported as 6.09%.
